# Reference: PubChem BioAssay (NCI)
# This is part of a sample that, as a whole, favours compounds with a hit. Of some 83,000 tested, about 20% had one in any assay.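 How to read the values: 0–100, growth inhibition (40 = 60% inhibited); 0, no net growth; -100 to 0, cell death (-40 = 40% of starting cells died; -100 = all dead).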 A number with no mark means an inactive call. Calls of active or inactive are those of the source. Rule for the calls: active = growth percent below 10; inactive = the rest.
# Tests used:
# Assay in all cases: NCI-60 one-dose screen, 48 h (100 = growth as untreated, 0 = no growth, -100 = all killed)
# Conditions in all cases: 10 µM unless noted
# NCI-H23 lung = tested on: NCI-H23 lung
# NCI-H226 lung = tested on: NCI-H226 lung
# NCI-H322M lung = tested on: NCI-H322M lung
# HOP-62 NSCLC = tested on: HOP-62 NSCLC
# NCI-H460 lung = tested on: NCI-H460 lung
# HOP-92 NSCLC = tested on: HOP-92 NSCLC
# NCI-H522 lung = tested on: NCI-H522 lung
# A549/ATCC NSCLC = tested on: A549/ATCC NSCLC
# 786-0 renal = tested on: 786-0 renal
# COLO 205 colon = tested on: COLO 205 colon
# DU-145 prostate = tested on: DU-145 prostate
# MALME-3M melanoma = tested on: MALME-3M melanoma
# MDA-MB-231 breast = tested on: MDA-MB-231 breast
# RXF 393 renal = tested on: RXF 393 renal
# SF-268 CNS = tested on: SF-268 CNS
# SF-295 CNS = tested on: SF-295 CNS
# SF-539 CNS = tested on: SF-539 CNS
# UACC-257 melanoma = tested on: UACC-257 melanoma
# M14 melanoma = tested on: M14 melanoma
SMILES,growth (NCI-H23 lung),growth (NCI-H226 lung),growth (NCI-H322M lung),growth (HOP-62 NSCLC),growth (NCI-H460 lung),growth (HOP-92 NSCLC),growth (NCI-H522 lung),growth (A549/ATCC NSCLC),growth (786-0 renal),growth (COLO 205 colon),growth (DU-145 prostate),growth (MALME-3M melanoma),growth (MDA-MB-231 breast),growth (RXF 393 renal),growth (SF-268 CNS),growth (SF-295 CNS),growth (SF-539 CNS),growth (UACC-257 melanoma),growth (M14 melanoma)
Cc1ccc(-c2csc(NC(=O)CSc3nc(-c4ccccc4)cc(=O)[nH]3)n2)cc1,92.2%,103%,93.4%,100%,101%,82.5%,80.3%,91.7%,104%,109%,103%,94.4%,93.2%,110%,90.2%,87.5%,97.7%,99.9%,105%
CCNc1nc2ccc(Nc3ccnc4cc(Cl)ccc34)cc2[nH]1,89.6%,94.8%,97.5%,94.7%,85.9%,61%,98.3%,90.8%,72.2%,61.2%,97%,119%,84.7%,68.5%,88.4%,87.3%,85.6%,97.9%,91.9%
CC/C(=C\c1ccc(OC)cc1)C(=O)c1ccc(OC)cc1,86.4%,93.7%,92.5%,86.8%,102%,85.2%,74.3%,123%,97.3%,121%,105%,114%,96.4%,126%,101%,76.5%,96.5%,101%,102%
Oc1ccc(OCCOc2ccc(O)cc2)cc1,57.2%,92%,82.1%,87.6%,48.5%,94.2%,30.9%,35%,28.3%,108%,61.4%,62%,50.3%,71.7%,61%,32.7%,28%,83.8%,15.8%
Cc1ccc(C(=O)/C(=C/c2ccc([N+](=O)[O-])cc2)SCc2ccc(Cl)cc2)cc1,61.8%,76.3%,75.5%,100%,74.6%,92%,63.1%,67.9%,52.1%,82.7%,86.9%,83.3%,83.8%,95.4%,69.8%,83.3%,112%,83%,74.6%
CC(c1ccccc1)C(C(=O)c1ccccc1)c1ccccc1 (centres undefined),84.6%,73.5%,103%,44.8%,88.3%,107%,68.4%,80%,83.5%,112%,105%,109%,71.6%,90.6%,94.2%,91.8%,98.1%,105%,89.7%
COc1cc2c(c(OC)c1OC)-c1ccc(NNC(=S)N(Cc3cccc(C[N+](Cc4cccc(CNC56CC7CC(CC(C7)C5)C6)c4)(Cc4cccc(CNC56CC7CC(CC(C7)C5)C6)c4)Cc4cccc(CN(C(=S)NNc5ccc6c(cc5=O)[C@@H](NC(C)=O)CCc5cc(OC)c(OC)c(OC)c5-6)C56CC7CC(CC(C7)C5)C6)c4)c3)C34CC5CC(CC(C5)C3)C4)c(=O)cc1[C@@H](NC(C)=O)CC2 (some centres undefined),20.7%,-8.38% (active),49.6%,48.6%,2.48% (active),-5.87% (active),-22.8% (active),20.9%,11%,-56.9% (active),21.3%,-48.1% (active),-26.3% (active),20.2%,18.3%,20.3%,0.867% (active),43.1%,-53.4% (active)
Cc1cccc(-c2cn3ccnc3c(-c3ccc4ncn(Cc5ccccc5)c4c3)n2)c1,90.9%,98.8%,101%,90.3%,89.9%,71.3%,71.6%,85.1%,78.6%,88.6%,85.8%,125%,71.6%,98%,92.8%,85.7%,92.7%,120%,102%
COC1=CC(=O)c2ccccc2C1=O,48.9%,104%,94.9%,44.9%,106%,127%,77.8%,97.4%,105%,117%,88.8%,72.4%,99.1%,118%,102%,104%,124%,59.9%,87.2%
O=C1Nc2ccc(F)cc2/C1=C\c1c(-c2ccccc2)nc2ccccn12,53.4%,91.5%,76.3%,72.5%,81.5%,72.7%,21.3%,71.7%,75.4%,91.9%,86.5%,67.5%,73.4%,50.8%,79.5%,57%,73.3%,90.7%,48.7%
Cc1nnc2c(Cc3ccccc3)nc3ccccc3n12,91.3%,84.9%,100%,108%,100%,82.4%,107%,97.9%,98.6%,113%,97.7%,109%,96.1%,95.4%,89.9%,99.7%,95.8%,104%,99%
COc1ccc(C(=O)c2nc3ccccc3n2CC(=O)c2ccc(F)cc2)cc1,88.4%,102%,99.8%,91.4%,108%,95.5%,35.6%,98.2%,87.3%,131%,104%,68.6%,83%,89.1%,100%,190%,101%,86%,82.8%
Fc1ccc(-c2cn3c(nc4ccccc43)c(-c3ccccc3)n2)cc1,88.5%,97.5%,109%,107%,98.2%,68.7%,64.7%,91.4%,83%,116%,106%,107%,89.3%,80.4%,90.1%,103%,90.1%,101%,109%
O=C(O)c1ccc2c(c1)C(=O)N(Cc1ccccc1)C2=O,98.5%,92.7%,96%,95.8%,102%,86.2%,91.4%,101%,95.5%,107%,102%,97.4%,101%,103%,98%,95%,103%,74.2%,100%
O=C1Nc2ccccc2/C1=C\c1c(-c2ccc(F)cc2)nc2ccccn12,49.1%,79.2%,83%,72.4%,82.6%,79.3%,42.6%,89%,82.1%,76.6%,94.5%,73.7%,60.2%,67%,77.7%,59.9%,78%,102%,53.2%
N#CC(C(=O)/C(=N/NC(=O)c1ccccc1O)C(C#N)c1ccccc1)c1ccccc1 (centres undefined),55.5%,70.5%,68.4%,30.8%,24.3%,40.4%,67.9%,20.1%,85.9%,105%,39.4%,87.8%,63.7%,55.9%,44.1%,101%,33.3%,46.2%,46.4%
